Sampled rows, rich in hits. Any-hit rate of the full collection: about 2.4%.
WRN helicase inh: qHTS for Inhibitors of WRN Helicase; Bifunctional 3'-5' exonuclease/ATP-dependent helicase WRN (Homo sapiens), Q14191; WRN helicase unwinding, fluorescent forked duplex, kinetic; Potency, µM (highest dose often 114 µM), for inactives: at the highest dose activity change, negative = inhibition, actives largely listed as inhibitors; 0.46% of 360,000 active; AID 651768, 2012; further: on the % scale 0 is the no-effect control and ±100 the full control effect; nearly all actives have a fitted effect of over 55% in size
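Kinetic red-fluorescence monitoring (525/598 nm) tracks WRN helicase activity after 100 nM fluorophore-quencher forked duplex and 2 mM ATP are added to 20 nM enzyme pretreated 15 min at room temperature with compound.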
FEN1 inhibitor: qHTS Assay for the Inhibitors of Human Flap endonuclease 1 (FEN1). P39748. Recombinant FEN1 flap cleavage, fluorescence, 15 min. Potency, µM (doses to about 114 µM), for inactives: at the top dose activity change, negative = inhibition, actives largely listed as inhibitors. 0.35% of 390,000 active. AID 588795, 2011; further: on the % scale 0 is the no-effect control and ±100 the full control effect; nearly all actives have a fitted effect of over 65% in size
Target sequence (P39748 whole entry, looked up): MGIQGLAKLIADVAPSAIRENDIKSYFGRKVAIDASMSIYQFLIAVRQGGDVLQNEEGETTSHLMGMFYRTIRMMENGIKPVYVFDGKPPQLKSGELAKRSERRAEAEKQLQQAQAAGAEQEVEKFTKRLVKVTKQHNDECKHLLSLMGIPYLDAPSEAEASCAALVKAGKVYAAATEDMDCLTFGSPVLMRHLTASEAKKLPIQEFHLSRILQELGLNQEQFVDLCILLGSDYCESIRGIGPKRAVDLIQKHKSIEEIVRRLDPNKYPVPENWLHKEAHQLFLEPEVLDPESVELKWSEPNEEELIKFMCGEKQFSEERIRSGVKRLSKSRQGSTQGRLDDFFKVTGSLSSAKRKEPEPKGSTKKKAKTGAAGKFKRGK
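Quantitative HTS format: each compound was titrated, incubated with 10 nM nuclease for 15 min at room temperature, then challenged with flap substrate at 50 nM final. Signal change over 15 min gave concentration–effect curves.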
Pol iota inh: qHTS for Inhibitors of Polymerase Iota | Pol iota fluorescent replication assay, 10 min | Potency, µM (titrated, usually from 115 µM), for the others: at the top dose activity, negative = inhibition, usual class: inhibitors | 1% of 390,000 active | AID 588590, 2011
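Fluorescent replication assay read twice, at 0 min and 10 min after adding 50 nM (final) substrate. Enzyme (10 nM) and compounds were first incubated 15 min at room temperature; enzyme-free buffer wells were negative controls.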
Pol eta inh: qHTS for Inhibitors of Polymerase Eta. Potency, µM (titrated, usually from 114 µM), for inactives: at the top dose activity change, negative = inhibition, most hits filed as inhibitors. recombinant Pol eta, fluorescent DNA replication assay. 1.2% of 390,000 active. DNA polymerase eta (Homo sapiens), Q9Y253; further: on the % scale 0 is the no-effect control and ±100 the full control effect
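Pol eta (10 nM) was preincubated with compounds for 15 min at room temperature, after which fluorescent replication substrate (50 nM final) was added to start the reaction. Fluorescence was read kinetically at 0 and 10 min.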
POLB inh: qHTS Assay for Inhibitors of DNA Polymerase Beta | P06746 | Pol beta primer extension/strand displacement, fluorescence kinetic | Potency, µM (top dose mostly 114 µM), inactives show at the highest dose activity change, negative = inhibition, actives largely listed as inhibitors | 1.3% of 340,000 active | AID 485314, 2010; further: on the % scale 0 is the no-effect control and ±100 the full control effect
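Reaction started by 50 nM substrate onto compound-treated Pol beta (10 nM, 15 min preincubation, room temperature); plates read at 0 min and 10 min. Normalized concentration-effect data fitted by four-parameter Hill equation.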
POLK inh: qHTS for Inhibitors of Polymerase Kappa | purified Pol kappa, fluorescent DNA synthesis assay, 10 min | DNA polymerase kappa (Homo sapiens), Q9UBT6 | 0.53% of 400,000 active | Potency, µM (top dose mostly 107 µM), inactives show at the highest dose activity, negative = inhibition, usual class: inhibitors; further: on the % scale 0 is the no-effect control and ±100 the full control effect
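Fluorescent qHTS in 1536-well format: enzyme (10 nM) and compound sat 15 min at room temperature before 50 nM substrate (final) was added. Signal taken at 0 and 10 min; no-enzyme buffer wells were negative controls.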
The depositor's hits bear a star; ? = inconclusive; nt = not tested or not shown; ! = a repeat was not active; [ ] = another dose, or the depositor's remark. The call rests on the fitted dose curve; in most records, active means well fitted curve in the direction sought with a large enough effect; inconclusive means small, poorly fitted or top-dose-only effect, or another doubt; inactive means no such curve, though single readings can be large; an effect the other way counts as inactive or inconclusive. Potency means the concentration at half of the fitted maximal effect.

SMILES	WRN helicase inh	FEN1 inhibitor	Pol iota inh	Pol eta inh	POLB inh	POLK inh
Cc1cc2c(N)cccc2nn1	?	?	5.62µM*	-10.6%	22.4µM*	89.1µM*
Cc1cc(-c2ccc(N=Nc3ccc4c(S(=O)(=O)O)cc(S(=O)(=O)O)c(N)c4c3O)c(C)c2)ccc1N=Nc1ccc2c(S(=O)(=O)O)cc(S(=O)(=O)O)c(N)c2c1O	nt	nt	nt	nt	nt	1.26µM*
O=C(Nc1cccc(-c2cn3cccnc3n2)c1)c1ccco1	-3.5%	1.0%	3.0%	-5.3%	-11.6%	-4.0%
COc1cccc(NC(=O)CSc2cc(C)c3ccccc3n2)c1	nt	8.4%	35.6%	nt	-1.0%	1.4%
O=C(/C=C/c1ccc(O)c(O)c1)c1ccc(O[C@@H]2O[C@H](CO)[C@@H](O)[C@H](O)[C@H]2O)c(O)c1O	nt	nt	nt	nt	nt	0.189µM*
CO/N=C(/C(=O)NC1C(=O)N2C(C(=O)O)=C(COC(N)=O)CSC12)c1ccco1 (configuration not stated)	nt	nt	nt	nt	nt	35.5µM*
COC(=O)c1ccccc1NC(=O)Cn1c(=O)n(CCCC(=O)NCc2ccccc2OC)c(=O)c2ccccc21	nt	-11.6%	10.3%	-8.4%	30.3%	3.8%
CCn1c(CSc2nc3ccccc3s2)nnc1SCC(=O)c1ccc(Cl)cc1	79.4µM*	1.7%	-6.4%	-17.0%	10.7%	-17.2%
O=C(NCc1ccco1)c1cc(-c2ccco2)on1	-6.0%[57.1 µM]	-4.9%	89.1µM*	2.7%	16.5%	-14.7%
COCCN(CCOC)C(=O)c1cc2c(=O)n3ccccc3nc2n1C	nt	-13.0%	?	-13.7%	10µM*	-22.3%
CCCCCCc1c(C)c2ccc(OCC(=O)N3CCC[C@H]3C(=O)O)c(C)c2oc1=O	-17.3%	-13.6%	89.1µM*	79.4µM*	2.0%	-29.7%
N#C/C(=C\c1ccc(Cl)cc1)C(=O)NCC1CCCO1 (configuration not stated)	nt	-14.2%	-7.2%	-9.3%	4.5%	-4.3%
CCOC(=O)C1CCN(C(=O)CCc2nnc3ccc(NCc4ccco4)nn23)CC1	1.1%[11.6 µM]	4.8%	?	44.7µM*	3.0%	-31.0%
O=C(O)c1cc(N/N=C/c2ccc3c(c2)OCO3)ccc1Cl	-22.3%[57.1 µM]	-7.1%	21.1%	-4.6%	32.6%	-14.7%
CSCc1c(C(=O)OCC(=O)c2ccc[nH]2)oc2ccccc12	-8.3%[11.6 µM]	-1.2%	50.1µM*	?	nt	?
COCCn1c(=O)c(-c2ccc(Cl)cc2)nc2cnc(Oc3cccc(Cl)c3)nc21	nt	nt	nt	nt	nt	-5.8%[60.1 µM]
CN(C)c1ccc(/C=C/c2ccnc3ccc(Br)cc23)cc1	nt	-26.3%	13.3%	nt	nt	2.2%
Cc1sc2ccccc2[n+]1Cc1ccccc1	nt	-28.4%	13.7%	nt	nt	9.9%
CCOc1ccc(NC(=O)c2c(NCc3sccc3C)sc3c2CCCCC3)cc1	nt	-33.5%	?	-14.8%	?	6.7%[60.1 µM]
Cc1ccc(S(=O)(=O)Nc2ccc(O)c3ncccc23)cc1	-26.2%	12.6µM*	-12.8%	1.6%	-16.1%	-23.1%
C=C1N[C@]2(C(=O)COC(C)=O)[C@@H](C[C@H]3[C@@H]4CCC5=CC(=O)C=C[C@]5(C)[C@H]4[C@@H](O)C[C@@]32C)O1	nt	nt	nt	nt	nt	-1.4%[19.4 µM]
CCOc1cc(/C=N/N=C2/NC(=O)C(CC(=O)O)S2)ccc1OCc1ccccc1Cl (configuration not stated)	-14.4%	-8.7%	-17.4%	?	28.2µM*	-7.0%
C=CCOc1cccc(C2/C(=C(/O)c3ccc4c(c3)CC(C)O4)C(=O)C(=O)N2CCN2CCOCC2)c1 (configuration not stated)	-1.0%[11.6 µM]	14.4%	89.1µM*	-3.3%	-18.6%	-14.2%
O=C1c2ccccc2-c2onc3c(N4CCN(CCO)CC4)cc(N4CCN(C(=O)c5ccco5)CC4)c1c23	151.1%	44.7µM*	?	?	-1.4%	-17.4%
C/C(=N/NS(=O)(=O)c1ccccc1)c1c[nH]c2ccccc12	2.0%[11.6 µM]	15.8%	89.1µM*	-0.3%	17.6%	-33.4%
SMILES	WRN helicase inh	FEN1 inhibitor	Pol iota inh	Pol eta inh	POLB inh	POLK inh
COc1ccc(NC(=O)C2CCN(S(=O)(=O)c3ccc4c(c3)CCCC(=O)N4)CC2)cc1OC	nt	1.8%	15.0%	-12.7%	9.2%	-2.1%
O=C(C[N+]12CN3CN(CN(C3)C1)C2)c1ccc(O)c(O)c1	nt	14.1µM*	10µM*	nt	nt	3.16µM*
O=C1CCCC(=NNC(=O)c2cc3ccccc3cc2O)C1	-25.0%	-1.7%	79.4µM*	-14.7%	nt	-38.7%
Cc1ccc(CC2S/C(=C(/C#N)C(=O)NCc3ccco3)N(c3ccccc3)C2=O)cc1 (configuration not stated)	-10.7%	10.7%	10.6%	-7.2%	12.8%	-7.0%
O=C(O)[C@H]1CN[C@H](C(=O)O)C1	nt	nt	nt	nt	nt	-11.7%[19.4 µM]
Cc1cc(C)cc(OCC(=O)N/N=C/c2ccco2)c1	13.0%	5.7%	113.8%	-12.1%	-0.8%	-2.6%
CC[C@@]1(O)C[C@H](O[C@H]2C[C@@H](N(C)C)[C@@H](O[C@H]3C[C@@H](O)[C@@H](O[C@H]4CCC(=O)[C@@H](C)O4)[C@@H](C)O3)[C@@H](C)O2)c2c(cc3c(c2O)C(=O)c2c(O)cccc2C3=O)[C@H]1C(=O)OC	nt	nt	nt	nt	nt	4.47µM*
O=C1C=C(NCc2ccc(Cl)cc2)CC(c2ccco2)C1 (configuration not stated)	-14.5%	-15.3%	?	?	?	-25.7%
CCc1ccc(-c2csc(NC(=O)C3CC(=O)N(c4ccc5c(c4)OCCO5)C3)n2)cc1 (configuration not stated)	-28.4%	?	89.1µM*	-18.2%	?	-29.3%
O=C(CSc1nnc(-c2ccccc2)o1)c1nnc(-c2ccccc2)o1	-22.4%	9.1%	-23.9%	20µM*	-24.1%	-13.7%
Clc1ccc(-c2cc3ncc4c(n3n2)-c2ccccc2OC4)cc1	nt	-8.7%	-10.5%	-1.0%	43.2%	-2.0%
COc1cc(-c2oc3cc(O)ccc3c(=O)c2O)ccc1O	nt	nt	nt	nt	nt	-10.1%[60.1 µM]
CCC(C(=O)OCC(=O)c1ccc(OC)cc1OC)c1ccccc1 (configuration not stated)	-24.4%	-18.8%	?	31.6µM*	nt	-40.9%
CC(=C\C(=O)O)/C(=C/c1ccco1)C(=O)O	2.0%[11.6 µM]	-15.5%	?	?	?	?
COCCCNC(=O)c1c[nH]c2ccc(S(=O)(=O)N(C)c3ccccc3C)cc2c1=O	0.6%[57.1 µM]	11.1%	53.3%	-24.6%	1.1%	-0.4%
Cc1[nH]n(-c2ccccc2)c(=O)c1C(c1ccc(C(=O)O)cc1)c1c(C)[nH]n(-c2ccccc2)c1=O	?	-4.0%	1.41µM*	-4.1%	10.6%	-16.4%
CCN(Cc1ccccc1)C(=O)c1cc(-c2ccccc2)n[nH]1	nt	-10.6%	34.2%	-8.6%	0.6%	-26.5%
